These results are taken from PubChem BioAssay (NCI).

The structures appear in SMILES notation. About 83,000 compounds went through this panel and 20% of them were active in at least one assay; those are over-represented in the sample as a whole.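 Negative percent growth values reflect cell death: -40 means 40% of the cells present at the start died, and -100 means all died.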 Unmarked numbers belong to inactive results. Activity calls are given as the source filed them.

For the assay, the system named is U251 CNS. Description: NCI-60 one-dose screen, 48 h (100 = growth as untreated, 0 = no growth, -100 = all killed). The conditions noted are these: 10 µM unless noted. On the procedure:
Growth inhibition of the U251 human tumor cell line is measured as a screen for anti-cancer activity. Cells are grown in 96 well plates and exposed to the test compound for 48 hours. Compounds are tested at a single concentration, which is 10^-5 M for most compounds. The reported endpoint is percent growth (GI% or GIPRCNT), where numbers from 0 - 100% represent growth inhibition, and numbers from -100% - 0 represent cell death. For example, a value of 40 represents 60% growth inhibition. A value of 0 means no net growth occurred over the course of the experiment. A value of -40 indicates 40% of cells at the beginning of the experiment died by the end of the experiment. A value of -100 means all cells are dead at the end of the experiment.
NCI-60 Human Tumor Cell Lines Screen was performed using the standard one-dose NCI protocol, which is described in more detail at https://dtp.cancer.gov/discovery_development/nci-60/default.htm.
Compounds with GIPRCNT values below 10 were considered active. Activity score was based on GIPRCNT using the following formula: […]
Score is 0 for GIPRCNT values of 100 or above, 50 for GIPRCNT values of 0, and 100 for GIPRCNT values of -100.
Take `Nc1ccccc1-c1ccn[nH]1`: the growth is 96.7%. The figure for `O=C(N/N=C/c1cccc([N+](=O)[O-])c1)c1ccc(Br)o1` is 110%; for `CC1c2ccccc2-c2ccccc2N1C` (stereo not given) it is 99.2%; for `COc1cc(NC(=O)NCc2ccco2)ccc1-c1ccc(NC(=O)NCc2ccco2)cc1OC` it is 12.4%. The figure for `CC(NC(N)=S)c1ccccc1` (stereo not given) is 105%.

For `COc1cc(/C=N/NC(=O)c2ccc(C(F)(F)F)nc2Nc2cc(Cl)ccc2C)cc(OC)c1OC`, the growth was 87.4%. As to `FC(F)(F)c1cc(-c2nnc3n2N=C(N2CCCC2)CS3)cc(C(F)(F)F)c1`, the growth was 37.6%. On to `O=C(CSc1ncc(-c2ccccc2)n1-c1ccccc1)Nc1ccc(-c2nc3ccccc3s2)cc1`, for which the growth is 24.7%.

As for `CCCn1c(N)c(C(=O)CNc2ccc(I)cc2)c(=O)[nH]c1=O`, the growth was 28.8%. The same measure for `O=C(O)C1C(c2ccccc2)c2ccccc2C(O)C1CO` (stereo not given): 105%; for `O=C(CNC(=O)c1cccc2ccccc12)Nc1ccccc1Oc1cccc(O)c1`: 14.3% [5 µM].

On to `Cn1cc(NC(=O)Nc2cc(C(=O)O)n(C)c2)cc1C(=O)O`, for which the growth is 100%.

In the case of `C=C1CC[C@@H]2[C@](C)(COC(C)=O)[C@H](OC(C)=O)CC[C@@]2(C)[C@@H]1CC(NCc1ccccc1)C1=CCOC1=O` (stereo not given in full), the growth was 47.6%. The same measure for `CCc1nn2c(-c3ccc(Cl)cc3C)c(-c3cc(OC)c(OC)c(OC)c3)nc2s1`: 89.7%; for `Cc1ccccc1NC(=O)NC(CC(N)=O)c1ccc2c(c1)nc(-c1cccc(Oc3ccc(C(C)(C)C)cc3)c1)n2CCCN1CCCCC1C` (stereo not given): -74.2% (active). In the case of `COc1cccc(/C=N\NC(=O)c2ccncc2)c1O`, the growth was 31.6%. Consider `Cc1ccc(C2=NNC(c3sc(Cl)nc3Cl)C2)cc1` (stereo not given), for which the growth is 99.1%.

Turning to `C/C(=C\CCc1ccsc1)CC/C=C(\C)CCCN1CCSCC1`, the growth is 88.5%. The figure for `O=c1[nH]cc(Nc2cc(Cl)c3nonc3c2[N+](=O)[O-])c(=O)[nH]1` is 98.6%; for `CCSc1nc(Nc2ccc(S(=O)(=O)Nc3ccon3)cc2)c(C#N)c(-c2cccc(Br)c2)n1` it is 81.1%. On to `Cc1cc(=O)oc2cc(OCCn3c(C)nn(-c4ccc(Cl)cc4)c3=O)ccc12`, for which the growth is 31.4%.

For `COc1cc(/C=C/C(=O)C(C(=O)/C=C/c2ccc(OC(=O)CCNC34CC5CC(CC(C5)C3)C4)c(OC)c2)C(=O)CCNC23CC4CC(CC(C4)C2)C3)ccc1OC(=O)CCNC12CC3CC(CC(C3)C1)C2` (stereo not given), the growth was 7.57% (active). Regarding `COc1ccc(OC)c(CCn2cncc2-c2c[nH]c3cc(Br)ccc23)c1`, the growth was 34.9%. With `COC(=O)[C@H](Cc1cn(C)cn1)NC(=O)[C@H](Cc1ccccc1)NC(=O)Nc1cc(C(F)(F)F)cc(C(F)(F)F)c1`, the growth was -95.6% [100 µM] (active). With `COc1ccc(CNC(=O)c2c(C)n([O-])c3cc(F)c(F)cc3[n+]2=O)cc1`, the growth was 94.9%. The figure for `COc1ccccc1NC(=O)c1sc2nc3c(cc2c1N)C(=O)CCC3` is 65.1%. The figure for `N#Cc1c(-c2ccccc2)cc(-c2ccccc2)n(CCCCCCC(=O)O)c1=O` is 98.1%; for `O=Cc1ccccc1C(=O)O` it is 96.9%.

`Cc1ccc(N/N=C(/C(=O)c2ccc(Cl)cc2)c2nc(C)cc(=O)[nH]2)cc1`: the growth was 103%.

For the molecule `COc1ccc(CNC(=O)c2c(C)n([O-])c3ccccc3[n+]2=O)cc1`, the growth is 97.3%. The same measure for `CNNc1ncnc2c1cnn2-c1ccc(S(N)(=O)=O)cc1`: 98.5%; for `Cc1sc2nc3c4ccccc4c(NCCCN(C)C)nn3c(=O)c2c1C`: 55.8%. The same measure for `CCN(CC)CCNCC(=O)Oc1ccc(/C=C/C(=O)CC(=O)/C=C/c2ccc(OC(=O)CNCCN(CC)CC)c(OC)c2)cc1OC`: 13.4%; for `O=C1NC(=O)/C(=C\c2ccco2)S1`: 101%. The same measure for `Cc1cc(C)c2c(N)c3cccc(C)c3nc2n1`: 17.4%; for `C[C@]12CCC(=O)C=C1CC[C@H]1[C@@H]3C[C@@H](O)[C@](O)(C(=O)CO)[C@@]3(C)C[C@H](O)[C@@]12F`: 109%. `O=C(COc1cccc(/C=C2\Oc3ccc4ccccc4c3C2=O)c1)c1ccc(Cl)cc1`: the growth is 61.5%. For the molecule `O=C(Nc1ccccc1S)c1ccccc1`, the growth is 94.8%. The same measure for `CC1CC=CCC1C1OCC(C)(C)CO1` (stereo not given): 92.9%. Take `Nc1ccc2c(c1)C(=O)c1cc(Cl)c(Cl)cc1-2`: the growth is 90.4%.
